40 compounds from PubChem BioAssay (NCI) can be followed below.

About 83,000 compounds went through this panel and 20% of them were active in at least one assay; those are over-represented in the sample as a whole.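 In brief: 96-well plates, 48 h treatment, single concentration, percent growth endpoint.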 Activity calls are given as the source filed them.

In this experiment the test system is NCI-H322M lung. Briefly: NCI-60 one-dose screen, 48 h (100 = growth as untreated, 0 = no growth, -100 = all killed). Conditions: 10 µM unless noted. On the procedure:
Growth inhibition of the NCI-H322M human Non-Small Cell Lung tumor cell line is measured as a screen for anti-cancer activity. Cells are grown in 96 well plates and exposed to the test compound for 48 hours. Compounds are tested at a single concentration, which is 10^-5 M for most compounds. The reported endpoint is percent growth (GI% or GIPRCNT), where numbers from 0 - 100% represent growth inhibition, and numbers from -100% - 0 represent cell death. For example, a value of 40 represents 60% growth inhibition. A value of 0 means no net growth occurred over the course of the experiment. A value of -40 indicates 40% of cells at the beginning of the experiment died by the end of the experiment. A value of -100 means all cells are dead at the end of the experiment.
NCI-60 Human Tumor Cell Lines Screen was performed using the standard one-dose NCI protocol, which is described in more detail at https://dtp.cancer.gov/discovery_development/nci-60/default.htm.
Compounds with GIPRCNT values below 10 were considered active. Activity score was based on GIPRCNT using the following formula: […]
Score is 0 for GIPRCNT values of 100 or above, 50 for GIPRCNT values of 0, and 100 for GIPRCNT values of -100.
Turning to `CSc1ccc(N=C=C(c2ccccc2)c2ccccc2)cc1`, the growth was 107% (inactive).

Turning to `O=C(Nc1nc(-c2ccccc2)cc(-c2ccc(Cl)cc2)n1)c1ccncc1`, the growth was 95.6% (inactive).

For `Clc1nc(Cl)c2c3c(sc2n1)CCCC3`, the growth was 90.2% (inactive).

For `COc1ccc(-c2cc(C(=O)N=Nc3c(O)[nH]c4ccccc34)no2)cc1`, the growth is 103% (inactive).

Regarding `CC(C)(C)n1cc(-c2ccnc(NCCCNS(=O)(=O)c3cccc4ccccc34)c2)c(-c2cccc(O)c2)n1`, the growth is 43.4% (inactive).

Take `COc1cc(C#N)cc(OC)c1OCCN(CCOc1c(OC)cc(C#N)cc1OC)S(=O)(=O)c1ccc(C)cc1`: the growth was 91.6% (inactive).

Turning to `COc1ccc(/C=N\NC(=O)c2ccncc2)cc1O`, the growth is 99.3% (inactive).

As to `COc1ccc(C2Nc3ccccc3-n3cccc32)cc1` (stereo not given), the growth is 97% (inactive).

For the compound `Oc1ccccc1/C=N/Nc1ccc2ccccc2n1`, the growth was 31.2% (inactive).

As for `CCCCCCCCSC1=CC(=O)C(OC)=C(OC)C1=O`, the growth is 89.4% (inactive).

Regarding `CC1=N/C(=C\c2cccc(Br)c2)C(=O)O1`, the growth is 106% (inactive).

`CC(=O)C1=C(O)C=C2Oc3c(C(=O)/C=C/c4ccccc4)c(O)c(C)c(O)c3[C@]2(C)C1=O`: the growth is 31.5% (inactive).

`COc1ccc(/C=C2\CN(C(=O)CCN3CCC(=NO)CC3)C/C(=C\c3ccc(OC)cc3)C2=O)cc1`: the growth is 17.8% (inactive).

For the compound `Cc1ccc2c(c1)O/C(=C\c1cccc(OCC(=O)c3ccccc3)c1)C2=O`, the growth is 116% (inactive).

On to `O=C(/C=C/c1cccc(Br)c1)c1ccccc1`, for which the growth is 97.7% (inactive).

Turning to `CC#Cc1nc2ccccc2c(=O)[nH]1`, the growth is 104% (inactive).

With `CC(=O)C1=C(O)C=C2Oc3c(C(=O)/C=C/c4cc(C(F)(F)F)cc(C(F)(F)F)c4)c(O)c(C)c(O)c3[C@]2(C)C1=O`, the growth is -44.8% (active).

Regarding `CNC(=O)c1cc(Oc2ccc3nc(NC(=O)Nc4ccc(N5CCC(N(C)C)CC5)cc4)sc3c2)ccn1`, the growth was 88.9% (inactive).

Take `CN1Cc2c(cc(CN3CCCCC3)n2C)C(c2ccc(Br)cc2)C1` (stereo not given): the growth was 91.5% (inactive).

Regarding `COc1ccc2[nH]c(=O)c(/C=C/C(=O)c3ccc(Nc4nccc(-c5ccc6ccccc6c5)n4)cc3)cc2c1`, the growth was 97.7% (inactive).

As to `COc1ccc(/C(=C/c2ccc3ccccc3c2)c2nn[nH]n2)cc1OC`, the growth is 40.1% (inactive).

In the case of `C=C1C(=O)O[C@H]2[C@H]1CC/C(Cn1cc(Cc3c[nH]c4ccccc34)nn1)=C\CC[C@@]1(C)O[C@@H]21`, the growth was 85.1% (inactive).

On to `O=C1c2ccccc2-c2nccc3cc(Cl)nc1c23`, for which the growth is 95.7% (inactive).

As to `COc1cnc2c(c1)C(=O)c1c-2n(CCCBr)c(=O)c2cc([N+](=O)[O-])ccc12`, the growth is 15.5% (inactive).

For the compound `Cc1ccc(S(=O)(=O)N(CCc2ccc(Cl)cc2)S(=O)(=O)c2ccc(C)cc2)cc1`, the growth was 93.1% (inactive).

Turning to `COc1cccc(-n2cc(-c3nc(Nc4cc(C)[nH]n4)c4ccccc4n3)nn2)c1`, the growth was 52.2% (inactive).

On to `O=[N+]([O-])c1c(F)cccc1Nc1cccc(F)c1`, for which the growth was 108% (inactive).

As to `CN1CCN(c2ccc3nc(-c4ccc5nc(-c6ccc(OCCC(C)(C)C)cc6)[nH]c5c4)[nH]c3c2)CC1`, the growth is 40.7% (inactive).

For the compound `O=C(/C=C/c1ccc(Cl)cc1)/C=C/c1cc2ccccc2[nH]c1=O`, the growth was 105% (inactive).

On to `c1ccc(Sc2ncnc3ccccc23)cc1`, for which the growth was 79.9% (inactive).

In the case of `COc1ccc2nc3cc(Cl)ccc3c(N3CCN(c4ccnc(N5CCN(C)CC5)n4)CC3)c2c1`, the growth was 94.2% (inactive).

On to `O=c1cc(-c2ccccc2)[nH]c2ccccc12`, for which the growth was 55.4% (inactive).

For `COc1ccc(/C=C2\N=C3Sc4cc(Cl)ccc4C(=O)N3C2=O)cc1`, the growth is 95.8% (inactive).

Turning to `CCOC(=O)c1cnc2cc(Cl)c(F)cc2c1Nc1cccc(NS(C)(=O)=O)c1`, the growth is 96.3% (inactive).

Take `COC(=O)C12C3C(=O)N(c4ccc(OC)cc4)C(=O)C3C(c3cn(-c4ccccc4)nc3C)N1[C@H](c1cn(-c3ccccc3)nc1C)[C@@H]1C(=O)N(c3ccc(OC)cc3)C(=O)[C@@H]12` (stereo not given in full): the growth is 112% (inactive).

For the compound `O=C(O)c1ccc2c(c1Sc1ccccc1)C(=O)c1ccccc1C2=O`, the growth was 82.2% (inactive).

Regarding `O=C(O)c1ccccc1Nc1cccc(S(F)(F)(F)(F)F)c1`, the growth is 101% (inactive).

As to `O=S(=O)(NCCCNc1cc(-c2cn(-c3ccccc3)nc2-c2ccccc2)ccn1)c1ccc(C(F)(F)F)cc1`, the growth was 66.8% (inactive).

`CC1=C(NCCN2CCCC2)C(=O)c2c(OCc3ccc(C(F)(F)F)cc3)cccc2C1=O`: the growth is 91% (inactive).

On to `O=c1c2cccc3c(Nc4ccccn4)ccc(c32)c2nc3ccccc3n12`, for which the growth is 74.5% (inactive).
